Test [1] can be described thus: small molecules captured by biotinylated probe aFSTL3 – biochemical, small-molecule microarray, fluorescence 635/667, stem cell growth factor project, primary screen (AID 1064).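 Note: measures binding of the biotinylated anti-FSTL3 antibody to printed compounds.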 The settings on record: higher = more signal.
The nature of test [2]: binders from COS7 lysate, DM2A8 probe, primary screen, torsin A project, cell lysate, small-molecule microarray, fluorescence 635/667 (AID 1065). The settings on record: higher = more signal, COS7 lysate expressing mutant human TOR1A.
Test [3] is described as follows: small molecules captured by biotinylated probe aFGF2 – biochemical, small-molecule microarray, fluorescence 635/667, stem cell growth factor project, primary screen (AID 1067).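 Note: measures binding of biotinylated aFGF2 protein to printed compounds on slides; z-score merges feature fluorescence and signal-to-noise across triplicate slides.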 The settings on record: higher = more signal.
The nature of test [4]: small molecules captured by biotinylated probe aFGF10 – biochemical, small-molecule microarray, fluorescence 635/667, stem cell growth factor project, primary screen (AID 1071).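 Note: score merges 667 nm spot intensity and signal to noise from triplicate slides.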 The settings on record: higher = more signal.
Test [5] deals with Neurogenic locus notch homolog protein 2 (Homo sapiens) (UniProt Q04721). The experiment in a line: small molecules binding Notch2 protein – biochemical, small-molecule microarray, 635 nm fluorescence, stem cell growth factors, primary screen (AID 1073). The settings on record: higher = more signal.
Test [6] concerns the target Pro-neuregulin-1, membrane-bound isoform (Homo sapiens) (UniProt Q02297). The experiment in a line: small molecules binding neuregulin-1 protein – biochemical, small-molecule microarray, fluorescence 635/667, psychiatric disease protein project, primary screen (AID 1075).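 Note: score combines 667 nm spot fluorescence with signal to noise.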 The settings on record: NRG1 binding, 635 nm fluorescence, higher = more signal.
Test [7] deals with Neuregulin-1 EGF-like domain. The experiment in a line: small molecules binding NRG1 EGF domain – biochemical, small-molecule microarray, 635 nm fluorescence, primary screen (AID 1081).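 Note: binding of the protein to compounds printed on small-molecule microarray slides.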 The settings on record: higher = more signal.
Test [8] can be described thus: FRG1 expression reporter modulators in myotubes – cell-based, C2C12 myotubes, firefly/Renilla luciferase, luminescence, FRG1 inhibition for FSHD, primary screen (AID 1084). The settings on record: FRG1 promoter luciferase, higher = more signal, called active from +8 up or from −8 down.
Test [9] is described as follows: small molecules captured by biotinylated probe aFST – biochemical, small-molecule microarray, fluorescence 635/667, stem cell growth factor project, primary screen (AID 1086).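 Note: score merges 667 nm fluorescence with signal-to-noise of each printed compound spot.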 The settings on record: higher = more signal.
A short description of test [10]: binders of probe aHhip on microarray, primary screen, stem cell growth factor project, biochemical, small-molecule microarray, fluorescence 635/667 (AID 1087).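 Note: score merges spot fluorescence at 667nm with spot signal to noise ratio.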 The settings on record: higher = more signal.
Test [11] has as its system PRMT1 (protein arginine N-methyltransferase 1). The experiment in a line: small molecules binding arginine methyltransferase PRMT1 – biochemical, small-molecule microarray, 635 nm fluorescence, primary screen (AID 1088).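 Note: binding of Prmt1 protein to compounds spotted on small-molecule microarray slides.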 The settings on record: higher = more signal.
Test [12] can be described thus: growth effects on S. cerevisiae YJM789 – YJM789 clinical isolate, OD600, 24 h, basal, primary screen (AID 1089).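 Note: growth of clinical yeast isolate S. cerevisiae YJM 789 seeded 1000 cells per well; test concentration not given here.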 The settings on record: higher = more signal, called active from +8 up or from −8 down.
The nature of test [13]: S. pombe growth modifiers, basal conditions – strain 972, OD600, 24 h, no modulator, primary screen (AID 1090).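 Note: basal condition with compound alone and no growth modifier present; test concentration not given here.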 The settings on record: S. pombe 972 growth, higher = more signal, called active from +8 up or from −8 down.
A short description of test [14]: budding yeast growth modifiers under rapamycin – strain BY4716, OD600, 96 h, primary screen (AID 1091). Note: test concentration not given here. The settings on record: S. cerevisiae BY4716 + rapamycin, higher = more signal, called active from +8 up or from −8 down.
Test [15] addresses Torsin-1A-interacting protein 2 (Homo sapiens) (UniProt Q8NFQ8). The experiment in a line: small molecules binding lysate-expressed LULL1 – cell lysate, human LULL1 lysate, 635/667 nm fluorescence, primary screen (AID 1092).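 Note: probe is lysate of COS7 cells overexpressing human LULL1; score merges per-feature 667 nm fluorescence with signal-to-noise.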 The settings on record: small-molecule microarray, hLULL1 lysate binding, 635 nm fluorescence; higher = more signal.
Test [16] can be described thus: optical density change of DRC41 E. coli – strain DRC41, OD650, 24 h, E. coli filamentation project, primary screen (AID 1093).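 Note: MC1000 strain lacking acrAB efflux and sulA so SOS filamentation is blocked; test concentration not given here.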 The settings on record: E. coli DRC41 growth, higher = more signal, called active from +8 up or from −8 down.
Test [17] is described as follows: probe aLefty2 binding to arrayed compounds – biochemical, biotinylated probe, 635/667 nm fluorescence, primary screen (AID 1094).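 Note: score merges spot fluorescence near 667 nm with spot signal-to-noise ratio.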 The settings on record: small-molecule microarray, higher = more signal.
For test [18], the system named is Noggin (protein binding on small-molecule microarray). The experiment in a line: small molecules binding Noggin protein – biochemical, 635/667 nm fluorescence, primary screen (AID 1095).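 Note: score merges 667 nm feature fluorescence with signal to noise over triplicate slides.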 The settings on record: 635 nm fluorescence, higher = more signal.
The target in test [19] is Neurogenic locus notch homolog protein 3 (Homo sapiens) (UniProt Q9UM47). The experiment in a line: small molecules binding NOTCH3 protein – biochemical, 635/667 nm fluorescence, primary screen (AID 1096). The settings on record: small-molecule microarray, 635 nm fluorescence, higher = more signal.
Test [20] is described as follows: probe aEGFR binding to arrayed compounds – biochemical, biotinylated probe, 635/667 nm fluorescence, primary screen (AID 1097).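 Note: probe is a biotinylated anti-EGFR antibody binding compounds printed on slides; score combines fluorescence near 667 nm and signal to noise of each spot.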 The settings on record: small-molecule microarray, higher = more signal.

Activity calls are given as the source filed them.

Neurogenic locus notch homolog protein 3 (Homo sapiens), sequence (Q9UM47 whole entry, looked up): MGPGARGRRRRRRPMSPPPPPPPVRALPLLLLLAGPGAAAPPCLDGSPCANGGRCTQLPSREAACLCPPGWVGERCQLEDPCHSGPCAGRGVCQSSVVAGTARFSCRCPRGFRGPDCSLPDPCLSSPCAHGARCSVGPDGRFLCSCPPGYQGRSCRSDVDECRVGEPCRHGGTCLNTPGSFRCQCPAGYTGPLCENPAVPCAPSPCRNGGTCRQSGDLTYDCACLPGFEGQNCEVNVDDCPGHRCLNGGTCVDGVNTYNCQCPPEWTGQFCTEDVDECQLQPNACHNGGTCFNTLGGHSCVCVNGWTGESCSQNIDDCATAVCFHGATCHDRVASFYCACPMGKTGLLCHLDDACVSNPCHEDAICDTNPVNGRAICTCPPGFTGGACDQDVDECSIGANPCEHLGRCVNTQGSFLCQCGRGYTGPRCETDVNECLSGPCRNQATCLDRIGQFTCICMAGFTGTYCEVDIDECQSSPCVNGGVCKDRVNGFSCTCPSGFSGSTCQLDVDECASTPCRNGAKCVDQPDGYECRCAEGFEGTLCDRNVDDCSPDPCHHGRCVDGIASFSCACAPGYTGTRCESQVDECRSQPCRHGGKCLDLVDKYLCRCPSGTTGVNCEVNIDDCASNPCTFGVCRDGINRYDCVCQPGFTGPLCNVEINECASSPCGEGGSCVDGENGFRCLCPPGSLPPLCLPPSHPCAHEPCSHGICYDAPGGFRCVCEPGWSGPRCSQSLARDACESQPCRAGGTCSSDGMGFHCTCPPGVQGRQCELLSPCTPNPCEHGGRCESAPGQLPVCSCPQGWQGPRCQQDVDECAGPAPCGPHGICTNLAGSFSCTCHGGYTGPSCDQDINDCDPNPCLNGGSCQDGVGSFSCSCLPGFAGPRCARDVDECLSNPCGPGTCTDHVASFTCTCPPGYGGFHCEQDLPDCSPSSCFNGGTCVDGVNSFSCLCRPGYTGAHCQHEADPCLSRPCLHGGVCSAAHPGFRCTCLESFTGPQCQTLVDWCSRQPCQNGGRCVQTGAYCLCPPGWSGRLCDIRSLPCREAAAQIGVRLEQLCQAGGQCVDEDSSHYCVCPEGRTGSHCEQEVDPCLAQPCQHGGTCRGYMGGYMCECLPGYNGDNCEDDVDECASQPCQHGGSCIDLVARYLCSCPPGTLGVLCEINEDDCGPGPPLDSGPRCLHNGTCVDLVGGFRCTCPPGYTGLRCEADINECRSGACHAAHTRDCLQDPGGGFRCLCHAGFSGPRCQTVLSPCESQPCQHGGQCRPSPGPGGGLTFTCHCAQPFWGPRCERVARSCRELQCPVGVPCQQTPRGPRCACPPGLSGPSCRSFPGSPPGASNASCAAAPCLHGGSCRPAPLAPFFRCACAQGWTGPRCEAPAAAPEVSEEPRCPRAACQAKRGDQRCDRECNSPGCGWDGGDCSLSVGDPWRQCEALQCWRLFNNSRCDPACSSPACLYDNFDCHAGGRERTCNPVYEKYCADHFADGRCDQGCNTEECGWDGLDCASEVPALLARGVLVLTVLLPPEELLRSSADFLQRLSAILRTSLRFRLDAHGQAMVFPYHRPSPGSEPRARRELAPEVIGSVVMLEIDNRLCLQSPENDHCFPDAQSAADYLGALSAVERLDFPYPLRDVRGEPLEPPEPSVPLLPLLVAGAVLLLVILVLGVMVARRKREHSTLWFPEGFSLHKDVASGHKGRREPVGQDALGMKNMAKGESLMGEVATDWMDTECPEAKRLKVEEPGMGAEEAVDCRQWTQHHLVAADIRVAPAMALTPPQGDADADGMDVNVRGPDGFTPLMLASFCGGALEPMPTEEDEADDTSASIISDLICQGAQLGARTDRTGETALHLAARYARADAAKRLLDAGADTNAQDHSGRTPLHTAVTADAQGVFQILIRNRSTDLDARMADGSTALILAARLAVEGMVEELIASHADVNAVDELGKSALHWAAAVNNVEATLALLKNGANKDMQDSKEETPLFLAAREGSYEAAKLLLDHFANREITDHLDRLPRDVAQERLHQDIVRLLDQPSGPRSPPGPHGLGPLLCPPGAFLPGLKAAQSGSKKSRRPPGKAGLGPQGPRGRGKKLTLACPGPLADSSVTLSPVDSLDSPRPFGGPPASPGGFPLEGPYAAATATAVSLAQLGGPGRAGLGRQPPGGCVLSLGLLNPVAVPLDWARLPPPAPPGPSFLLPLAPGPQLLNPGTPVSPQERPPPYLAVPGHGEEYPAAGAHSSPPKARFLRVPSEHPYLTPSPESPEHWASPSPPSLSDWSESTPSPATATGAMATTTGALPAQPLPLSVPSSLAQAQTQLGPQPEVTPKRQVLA
Pro-neuregulin-1, membrane-bound isoform (Homo sapiens), sequence (Q02297 whole entry, looked up, the tested form may be a part, canonical isoform): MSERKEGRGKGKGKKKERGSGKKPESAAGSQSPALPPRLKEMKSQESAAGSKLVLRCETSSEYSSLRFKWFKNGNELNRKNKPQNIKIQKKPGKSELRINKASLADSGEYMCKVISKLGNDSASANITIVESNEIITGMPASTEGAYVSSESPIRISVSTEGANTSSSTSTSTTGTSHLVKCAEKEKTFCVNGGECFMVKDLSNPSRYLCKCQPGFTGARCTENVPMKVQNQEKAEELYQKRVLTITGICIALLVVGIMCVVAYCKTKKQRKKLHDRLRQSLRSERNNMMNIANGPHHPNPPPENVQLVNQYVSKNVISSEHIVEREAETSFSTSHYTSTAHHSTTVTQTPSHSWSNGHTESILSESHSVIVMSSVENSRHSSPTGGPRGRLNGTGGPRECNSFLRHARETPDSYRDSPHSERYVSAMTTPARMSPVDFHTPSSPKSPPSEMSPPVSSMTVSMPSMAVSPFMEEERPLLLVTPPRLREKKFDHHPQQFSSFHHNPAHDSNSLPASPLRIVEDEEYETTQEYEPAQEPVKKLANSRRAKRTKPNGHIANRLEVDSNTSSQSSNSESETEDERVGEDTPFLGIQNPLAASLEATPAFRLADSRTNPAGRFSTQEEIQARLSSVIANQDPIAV
Torsin-1A-interacting protein 2 (Homo sapiens), sequence (Q8NFQ8 whole entry, looked up): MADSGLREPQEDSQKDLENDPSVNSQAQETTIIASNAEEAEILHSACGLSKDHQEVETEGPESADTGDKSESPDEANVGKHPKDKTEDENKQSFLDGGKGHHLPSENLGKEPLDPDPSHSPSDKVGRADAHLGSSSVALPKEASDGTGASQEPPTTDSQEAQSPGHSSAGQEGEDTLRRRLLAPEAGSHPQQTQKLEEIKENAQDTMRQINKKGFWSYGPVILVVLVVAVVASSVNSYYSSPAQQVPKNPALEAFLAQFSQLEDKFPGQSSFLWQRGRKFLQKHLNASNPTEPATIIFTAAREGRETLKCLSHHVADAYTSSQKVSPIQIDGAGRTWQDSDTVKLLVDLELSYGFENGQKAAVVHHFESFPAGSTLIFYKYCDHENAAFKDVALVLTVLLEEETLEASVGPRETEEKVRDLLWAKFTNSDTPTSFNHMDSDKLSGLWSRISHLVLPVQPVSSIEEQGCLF

Consider `C=CCOC(=O)[C@@H]1[C@H]2C(=O)O[C@H](c3ccccc3)[C@H](c3ccccc3)N2[C@H](c2ccc(OCCOC(=O)[C@H]3C[C@H]4C(=O)N5CCC[C@H]5C(=O)N4[C@H]3c3ccc(O)cc3)cc2)[C@@]12C(=O)Nc1ccc(I)cc12`, for which the composite z-score is -0.493 in test [1]; 0.942 in test [2]; -0.0958 in test [3]; 0.59 in [4]; 0.929 in [5]; 0.782 in [6]. The composite z-score in [7] was 1.24; in test [9], -0.0364; in test [10], -0.34; in [11] it was 1.54; in test [15], 1.95; in test [17], -0.203. Also, the composite z-score in test [18] was 1.46; in test [19], 1.07; in test [20], -0.119. The z-score is -0.627 (inactive) in test [8]; 0.825 (inactive) in [12]; 0.267 (inactive) in [13]; 3.14 (inactive) in [14]; 0.553 (inactive) in test [16].

Consider `CC(C)NC(=O)[C@@H]1c2ccccc2C(=O)N(C2Cc3ccccc3C2)[C@H]1c1ccc(CO)cc1`, for which the composite z-score in [1] is 0.351; in test [2] it was 0.329; in [3], -0.0234; in test [4], 0.0799; in test [5], 0.526; in test [6], 0.634. For the same molecule, the composite z-score in [7] is 0.998; in [9] it was 0.148; in test [10], -0.131; in test [11], 1.03; in [15], 2.33; in test [17], -0.0491. Besides, the composite z-score in [18] was 0.0941; in [19] it was 0.436; in [20] it was -0.126. Further, the z-score in test [8] was -0.943 (inactive); in test [12], -0.14 (inactive); in test [13], -0.0232 (inactive); in test [14], -0.377 (inactive); in test [16], 1.28 (inactive).

For the molecule `CC(C)C[C@@H]1NC(=O)[C@@H]2C[C@H](C(=O)O)[C@H](c3cccc(OCCO)c3)N2C1=O`, the composite z-score was 0.73 in [1]; 0.363 in test [2]; -0.0403 in [3]; -0.276 in test [4]; -0.475 in test [5]; 0.402 in [6]. Moreover, the composite z-score in test [7] was 0.643; in test [9] it was -0.235; in test [10], -0.264; in [11], 0.64; in test [15], 1.89; in test [17], -0.173. For the same molecule, the composite z-score was -0.0135 in test [18], -0.155 in test [19] and -0.229 in test [20]. Further, the z-score in [8] is 1.29 (inactive); in test [12] it was -0.19 (inactive); in [13] it was -0.734 (inactive); in test [14], -0.56 (inactive); in test [16], 1.06 (inactive).

Source of the values: PubChem BioAssay.
